# Source: the supplement of paper PMC6555819
# Assays:
# Assay in all cases: PBM binding z-score (relative to random genomic background probes); higher = stronger binding; sequences stand for … in GC…GCGATTGACAGCGTAGAATGAAGG
# [1] = test system: FXR:RXRa (NR concentration 270 nM, RXRa partner concentration 90 nM)
# How it was run: (§1)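 Ligand-free nuclear receptor dimers were bound for 1 h to custom Agilent 4×180K protein-binding microarrays. Detection used antibodies against each partner (one per run). Binding z-scores rest on regression-normalized fluorescence, with random background probes as the reference.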
# [2] = test system: LXRa:RXRa (NR concentration 270 nM, RXRa partner concentration 90 nM)
# How it was run: as §1
# [3] = test system: LXRa homodimer (NR concentration 270 nM)
# How it was run: as §1
# [4] = test system: LXRb:RXRa (NR concentration 270 nM, RXRa partner concentration 90 nM)
# How it was run: as §1
# [5] = test system: LXRb homodimer (NR concentration 270 nM)
# How it was run: as §1
# [6] = test system: PPARa:RXRa (NR concentration 270 nM, RXRa partner concentration 90 nM)
# How it was run: as §1
# [7] = test system: PPARg:RXRa (NR concentration 180 nM, RXRa partner concentration 90 nM)
# How it was run: as §1
# [8] = test system: PPARg:RXRa 270nM:90nM, anti-RXR (NR concentration 270 nM, RXRa partner concentration 90 nM)
# How it was run: as §1
# [9] = test system: PPARg:RXRa 30nM:10nM, anti-RXR (NR concentration 30 nM, RXRa partner concentration 10 nM)
# How it was run: as §1
# [10] = test system: PPARg:RXRa 90nM:30nM, anti-RXR (NR concentration 90 nM, RXRa partner concentration 30 nM)
# How it was run: as §1
# [11] = test system: PPARg:RXRa DBDmut IVT, anti-RXR (DBD mutation: RXRa K156A/R161A, NR concentration 270 nM, RXRa partner concentration 90 nM)
# How it was run: as §1
# [12] = test system: PPARg:RXRa IVT, anti-PPARg (NR concentration 270 nM, RXRa partner concentration 90 nM)
# How it was run: as §1
# [13] = test system: PPARg DBDmut:RXRa IVT, anti-PPARg (DBD mutation: PPARg1 K132A/R137A, NR concentration 270 nM, RXRa partner concentration 90 nM)
# How it was run: as §1
# [14] = test system: PPARg DBDmut IVT, anti-PPARg (DBD mutation: PPARg1 K132A/R137A, NR concentration 270 nM)
# How it was run: as §1
# [15] = test system: PPARg homodimer (NR concentration 180 nM)
# How it was run: as §1
# [16] = test system: PXR:RXRa (NR concentration 270 nM, RXRa partner concentration 90 nM)
# How it was run: as §1
# [17] = test system: PXR homodimer (NR concentration 270 nM)
# How it was run: as §1
# [18] = test system: RARa:RXR (NR concentration 270 nM, RXRa partner concentration 90 nM)
# How it was run: as §1
# [19] = test system: RARa homodimer (NR concentration 270 nM)
# How it was run: as §1
# [20] = test system: RARb:RXRa (NR concentration 270 nM, RXRa partner concentration 90 nM)
# How it was run: as §1
Sequence,PBM binding z-score [1],PBM binding z-score [2],PBM binding z-score [3],PBM binding z-score [4],PBM binding z-score [5],PBM binding z-score [6],PBM binding z-score [7],PBM binding z-score [8],PBM binding z-score [9],PBM binding z-score [10],PBM binding z-score [11],PBM binding z-score [12],PBM binding z-score [13],PBM binding z-score [14],PBM binding z-score [15],PBM binding z-score [16],PBM binding z-score [17],PBM binding z-score [18],PBM binding z-score [19],PBM binding z-score [20]
CAAACTAGGTCAAGGTCAAAGTTGGTTTGTGCCA,7,5.55,4.19,4.77,1.48,6.04,9.87,7.82,6.98,8.52,8.46,8.73,4.69,4.12,4.93,5.28,2.75,5.45,1.94,5.19
TCATATAGGTAAATGCTAGGTGAAAGCCCGATCT,0.778,0.754,0.00437,0.675,-0.102,1.4,0.799,2.27,3.75,3.05,3.61,2.73,0.828,0.941,0.598,0.505,-0.0207,1.05,0.798,0.444
CCAGACAGGTCAAAGGTAACTCAGTCTGGTACGC,6.4,4.97,0.903,4.17,0.453,5.83,7.89,7.43,6.13,8.02,3.48,3.96,-0.0161,0.672,2.75,4.5,0.483,6.08,0.857,4.52
CATTACGGGTCACTCCAGGTTATAGCATCGGAGT,5.62,7.54,4.42,5.55,1.54,4.96,4.53,4.77,1.56,3.53,3.99,4.96,1.72,1.65,2.09,5.11,0.705,3.78,0.9,3.97
GCTCGCAGGACAAGGTCAGAGCTTTGTCCGTAGA,1.42,1.47,-0.546,1.08,-1.31,2.19,-0.311,0.692,-0.968,-0.0202,-0.189,0.355,-1.69,-1.23,-0.0307,1.35,-0.47,1.6,-1.24,3.05
CCGATTGGGGCATAAGGTTACCATAAGCCAGCCC,0.433,2.07,-0.331,0.749,-0.968,1.96,1.92,2.87,0.812,2.27,1.21,1.53,-1.1,-1.31,0.682,0.17,-0.12,1.42,-0.579,1.66
ACTCGGAGGACAAAGGTCAGATCTACGCCAGTGA,4.14,4.18,1.82,3.46,1,4.65,7.02,6.8,5.45,6.92,0.776,3.13,0.263,-0.358,2.46,3.86,0.325,4.45,1.42,4.33
GGTTGTAGATCAAGGTTAAGAAAGACTAAGCTAA,0.73,1.3,0.323,1.19,0.361,1.5,0.938,1.63,0.752,1.31,0.74,1.03,0.337,0.177,1.28,0.988,0.866,1.16,1.7,1.17
ATCTCTAGGTAAAGATAGTTCAGTGGATGCAAAT,0.0236,4.13,0.642,0.57,0.439,0.29,0.474,0.242,0.139,0.257,1.85,1.54,0.905,0.158,0.189,0.971,0.373,0.0212,1.18,0.718
TAGCCTAGGTCATTGGGGCAGTATAGTACGCATC,4.67,3.57,1.22,3.42,0.997,4.2,4.24,4.06,1.15,3.06,3,4.45,0.832,0.251,1.66,1.89,0.425,2.52,0.554,3.83
CCTCGGAGGACAACAGGAGGTCAGTGCTGCCAGA,0.821,1.62,1.58,1.15,-0.378,1.62,0.333,0.375,-0.857,-0.495,-0.0147,0.469,-1.04,-1.78,0.702,1.78,0.131,2.05,0.116,2.92
TCGAGTAGGTTAGTCGGGGCATTAAGCCAACATA,-0.0253,-0.0214,-0.347,0.387,-0.774,0.728,0.0278,0.922,1.05,1.18,2.22,1.85,-0.456,0.127,0.173,0.149,-0.182,0.471,-0.436,0.306
CCTGCTAGGTCATGGCCAGCTAATCTACAGTATG,3.55,2.55,0.0955,1.76,-0.401,3.99,2.7,3,0.634,2.16,4.25,3.91,0.0686,-0.931,0.851,1.27,-0.389,2.49,-0.572,3.98
GGAACGAGGGCAAAGTTGATAGCTTCTGTCGACG,1.24,0.709,-0.752,0.608,-0.484,3.85,6.78,6.83,5.74,7.17,4.1,4.11,0.574,0.0846,0.712,0.96,0.104,1.34,-0.449,2.14
